Results from PubChem BioAssay (NCATS).
Records with an inconclusive call do not appear. Unmarked numbers belong to inactive results. The call rests on the fitted dose curve; in most records, active means well fitted activation curve with a large enough effect; inconclusive means small, poorly fitted or top-dose-only effect; inactive means flat fitted curve, though single readings scatter. Starred links: 1 amine or outer side, 2 acyl side, 3 side chain; linkers in the order of their positions; H or OH if unused. Positions of bridges follow the written chain, without caps; N, C: chain ends. Non-standard residues stand in square brackets, D forms with d. Residues, ends and D or L forms follow the SMILES beside them. ξ: configuration not given here. *: point of attachment. X3 = C[C@@H](Oc1ccc([C@H](N[*:1])C(=O)[*:2])cc1)[C@]1(/C=C\C(=O)[*:3])CO1; d(aIle) = CC[C@H](C)[C@@H](N)C(=O)O; X2 = CC(C)[C@@H](O)C(C)C(=O)*; ξNMeF = CNC(Cc1ccccc1)C(=O)O; ξT = CC(O)C(N)C(=O)O; ξS = NC(CO)C(=O)O

Assay: HEK293 18hr Apoptosis Induction qHTS against the NCATS CANVASS Library (AID 1347357); further: 0% is about no effect
Conditions: HEK293 caspase-3/7 Caspase-Glo luminescence; series mostly up to 46.1 µM; caspase activation: at the top concentration
From the text: Natural products and their derivatives continue to be wellsprings of nascent therapeutic potential. However, many laboratories have limited resources for biological evaluation, leaving their previously isolated or synthesized compounds largely or completely untested. To address this issue, the Canvass library of natural products was assembled (https://tripod.nih.gov/canvass), in collaboration with academic and industry researchers, for quantitative high-throughput screening (qHTS) across a diverse set of cell-based and biochemical assays. The pure (>85% purity by liquid chromatography/mass spectrometry [LC/MS]) Canvass library of 346 natural products were submitted by 45 academic laboratories and companies around the world. We collected pure natural products to circumvent deconvolution and structure elucidation due to time and resource limitations. The library was formatted into 1536-well plates and evaluated in 50 qHTS (in an 11-pnt concentration series) bioassays with broad scope of disease-relevant mechanisms. The resulting data set from 50 different assays was then systematically analyzed to identify overall trends and specific natural products with interesting biological activities. Reported herein are the results of each individual qHTS and their corresponding assay protocol. The Caspase-Glo (R) (Promega) is a homogeneous, luminescent assay that measures caspase activity. The detection substrate contains tetrapeptide sequence DEVD in an "add-mix-measure" format. The reagent generates a luminescent signal produced by a thermostable luciferase. The luminescence is proportional to the amount of caspase activity in the assay reaction. National Center for Advancing Translational Sciences (NCATS), Rockville, MD National Institute of Health (NIH), Bethesda, Maryland
Cancer Cell Apoptosis Assay 1. In a 1536 well, white solid bottom tissue culture plates (Corning 7494), HEK293 cancer cells in DMEM + 10% FBS + 1% P/S media were dispensed in each well at a final concentration of 500 cells / well (5uL volume) using the Multidrop Combi (Thermo Fisher Scientific) dispenser. 2. Compounds were pin transferred (~23nL volume) via Wako Pin-tool (Wako Automation, Richmond VA) equipped with a 1536 pin head. The assay plates were treated with compounds in a concentration series with a final concentration range of 0.17nM to 103uM. 3. Doxorubicin was used as a control in a 16pnt titration (1mM; 1:2 dilution; 16-points; n = 2; column 3, rows 1 - 32) and was pin transferred via Wako Pin-tool equipped with a 1536 pin head. The final concentration range of doxorubicin is 0.1nM - 4uM. 4. The assay plates were incubated for 18 hours at 37 degrees C/5% CO2/95% Rh. 5. 3uL Caspase-Glo 3/7 (R) (Promega) detection reagent was then added to the assay plates (columns 2 - 48, rows 1 - 32) and incubated at room temperature, covered from light, for 15 min. 6. Luminescence signal was acquired via the ViewLux plate reader (PerkinElmer) using a clear filter, 20 second exposure and 2x binning settings.

| Structure (SMILES) | caspase activation |
| --- | --- |
| CO[C@H]([C@@H](C)[C@H]1O[C@]1(C)C[C@H](C)/C=C/C=C(\C)[C@H]1O[C@@H](CC(=O)O)CC[C@@H]1C)[C@@H](C)O | -1.49% |
| CO[C@@H](/C=C/CC/C=C/C(=O)O)[C@@H](O)[C@H](C)/C=C(\C)[C@H](O)[C@H](C)C(=O)CCCC1CC(=O)NC(=O)C1 | 3.91% |
| O[C@H]1C=C[C@@]23CCN(Cc4cc5c(cc42)OCO5)[C@@H]3C1 | 1.77% |
| CC[C@H]1CN2CCc3c([nH]c4cccc(OC)c34)[C@@H]2C[C@@H]1/C(=C\OC)C(=O)OC | -1.4% |
| c1ccc2nc3c(cc2c1)[nH]c1ccccc13 | -8.52% |
| CC[C@@H]1CN2CCc3c([nH]c4cccc(OC)c34)[C@@H]2C[C@@H]1/C(=C\OC)C(=O)OC | 2.36% |
| C[C@]12CC(O)C3[C@@H](CCC4C[C@@H](O)CC[C@@]43CO)[C@@]1(O)CC[C@@H]2C1=CC(=O)OC1 (some centres undefined) | -3.98% |
| CO[C@H]1[C@H](O[C@H]2CC[C@]3(C=O)[C@H]4CC[C@]5(C)[C@@H](C6=CC(=O)OC6)CC[C@]5(O)[C@@H]4CC[C@]3(O)C2)O[C@H](C)[C@H](O)[C@@H]1OC | -2.76% |
| C=C[C@]12C=CCN3CC[C@@]4(c5ccccc5NC(=O)[C@@H]4C1)[C@@H]32 | 2.73% |
| CC[C@H](C)[C@H]1NC(=O)[C@@H](NC(=O)C(C)[C@H](O)C(C)C)[C@@H](C)OC(=O)C2COC(=O)CNC(=O)/C=C\[C@]3(CO3)[C@@H](C)Oc3ccc(cc3)[C@H](NC1=O)C(=O)N(C)C(Cc1ccccc1)C(=O)NC(C(C)O)C(=O)N2 (some centres undefined) (X2-T[d(aIle)][X3][ξNMeF][ξT][ξS]; ester 1-C; linker 3-6 via G) | 1.73% [at 27.5 µM] |
| C[C@]12CC(O)C3[C@@H](CC[C@@H]4C[C@@H](O)CC[C@]34CO)[C@@]1(O)CC[C@@H]2C1=CC(=O)OC1 (some centres undefined) | -3.6% |
| CCCCC1CC[C@H]2CCCC(CCC)N12 (some centres undefined) | 1.96% |
| C=CC(C)(C)[C@@]12C[C@H]3C(=O)N/C(=C\c4cnc[nH]4)C(=O)N3[C@@H]1Nc1ccccc12 | 3.05% |
| CC[C@]12C=CCN3CC[C@]4(C(=C(C(=O)OC)C1)Nc1ccccc14)[C@@H]32 | 1.35% |
| COC1=C(C2=C(OC)C(=O)c3cc4c(c(O)c3C2=O)C(=O)O[C@H](C)C4)C(=O)c2c(cc3c(c2O)C(=O)O[C@H](C)C3)C1=O | 2.59% [at 15.4 µM] |
| C/C=C(\C)C(=O)O[C@@H]1[C@@H](O)[C@@H]2O[C@H]3[C@H](O[C@@H](CCCCC)CCCCCCC(=O)CCC(=O)OC[C@@H](O2)[C@H]1OC(=O)/C=C/c1ccccc1)O[C@H](C)[C@H](OC(C)=O)[C@@H]3O | 11.1% |
| C/C=C1/CN2CC[C@]34C(=C(C(=O)OC)[C@H]1C[C@H]23)Nc1ccccc14 | -0.187% |

| Structure (SMILES) | caspase activation |
| --- | --- |
| C=CC(C)(C)[C@@]12C[C@H]3C(=O)N/C(=C/c4cnc[nH]4)C(=O)N3[C@@H]1Nc1ccccc12 | 2.25% |
| CCCC[C@@H]1CC[C@H]2CCCC(CCCO)N12 (some centres undefined) | 2.03% |
| C1=C2CCCN[C@H]2C2CC1[C@H]1CCCCN1C2 (some centres undefined) | 0.913% |
| C/C=C/[C@@H]1[C@H]2C[C@@H](C)CC[C@@H]2C(C)=C[C@H]1C(=O)c1c(O)c(-c2ccc(O)cc2)c[nH]c1=O | 5.82% |
| C[C@]12CCC3[C@@H](CC[C@@H]4C[C@@H](O)CC[C@]34CO)[C@@]1(O)CC[C@@H]2C1=CC(=O)OC1 (some centres undefined) | -3.6% |
| CCC(=O)N[C@@H](C[C@H](C)C(Cl)(Cl)Cl)C(=O)N1C(=O)C=C(OC)[C@@H]1C[C@H](C)C(Cl)Cl | 4.83% |
| C[N+](C)(C)CCc1c[nH]c2ccccc12 | 2.81% |
| C=C[C@H]1CN2CCc3c([nH]c4cccc(OC)c34)[C@@H]2C[C@@H]1/C(=C\OC)C(=O)OC | 2.2% |
| CC(C)CC1C(=O)O[C@H](C(C)C)C(=O)N(C)C(CC(C)C)C(=O)O[C@@H](C(C)C)C(=O)N(C)C(CC(C)C)C(=O)O[C@H](C(C)C)C(=O)N(C)C(CC(C)C)C(=O)O[C@@H](C(C)C)C(=O)N1C (some centres undefined) | 17.3% |
| COC1C(O)C(C)OC(OC2C(Oc3cccc4c(O)c5c(=O)oc6ccc(C)c7c(=O)oc(c34)c5c67)OC(C)C(O)C2O)C1O (centres undefined) | 1.54% |
| C=C(C)[C@H]1C(=O)c2c3c(cc4c5c(n1c24)[C@@]1(C)[C@@H](CC[C@H]2[C@](C)(/C=C/C=C(\C)C(=O)O)[C@@H](O)CC[C@@]21C)C5)C1=CC(C)(C)OC(C)(C)[C@H]1[C@@H]3O | 8.59% |
| C/C(=C\[C@H](C)C(=O)C[C@H](O)CC1CC(=O)NC(=O)C1)[C@@H]1OC(=O)/C=C/CC/C=C/C=C/[C@@H]1C | -1.03% |
| CO[C@H]1C[C@H](O[C@H]2[C@@H](O)C[C@H](O[C@H]3CC[C@]4(C=O)[C@H]5CC[C@]6(C)C(C7=CC(=O)OC7)CC[C@]6(O)[C@@H]5CC[C@]4(O)C3)O[C@@H]2C)O[C@H](C)[C@H]1O[C@H]1C[C@@H](OC)[C@@H](O[C@@H]2O[C@H](CO)[C@@H](O)[C@H](O)[C@H]2O)[C@@H](C)O1 (some centres undefined) | -4.29% |
| CC[C@@H]1CN2CCC3(Nc4cccc(OC)c4C3=O)[C@@H]2C[C@@H]1/C(=C\OC)C(=O)OC (some centres undefined) | 4.59% |
| C/C=C1/CN2CC[C@@]34c5ccccc5N(C)[C@@H]3[C@@H]2C[C@@H]1[C@H]4C(=O)OC | 1.6% |
| CCCC[C@@H](C)/C=C1/CN2CCC[C@H]2[C@@](C)(O)[C@@H]1O | 1.51% |
| CO[C@@]12c3c(C)cc(O)c4c(=O)occ(c34)C(=O)[C@@H]1[C@]13COC(=O)c4c(O)cc(C)c(c41)C(=O)[C@H]2[C@@H]3OC(C)=O | 4.88% |
